Test results from PubChem BioAssay AID2726 (Broad Institute, 2010).
This is one part of the list. Calls of active or inactive are those of the source.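 Rule for the calls: active = every replicate shows growth inhibition above 50%; inconclusive = at least half, but not all, replicates pass that cutoff; inactive = fewer than half of replicates pass it.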

Experiment: inhibitors of JMH597 bacterial growth – JMH597 strain, OD600 absorbance, counter-screen for AI-2 quorum sensing project, confirmation (AID 2726)
Details: Vibrio harveyi JMH597 growth, 9 h, at 7.5 µM, hits give high values, lacks LuxN and CqsS sensors

Row | Compound | growth inhibition
1 | CC(C)(C)c1ccc(OC2=CS(=O)(=O)c3ccccc32)cc1 | 31.5% (inactive)
2 | COC(=O)c1ccc(SCc2ccccc2)nc1 | 13.9% (inactive)
3 | Cc1cc(CN(C)C(=O)c2cc(COc3ccc(C)c(C)c3)on2)n[nH]1 | 25.5% (inactive)
4 | N/C(=N\OC(=O)CCc1ccccc1)c1cccnc1 | 3.39% (inactive)
5 | O=C(Nc1ccc(F)c(Cl)c1)C1CCN(S(=O)(=O)c2cccnc2)CC1 | -9.31% (inactive)
6 | Cc1ccc(NS(=O)(=O)c2ccc3c(c2)NC(=O)CO3)cc1 | -1.97% (inactive)
7 | CCOc1ccc(/C=N/NC(N)=S)cc1 | 8.81% (inactive)
8 | COC(=O)C1CCN(C(=O)c2ccc3oc(Cc4ccc(Cl)cc4)nc3c2)CC1 | 26.4% (inactive)
9 | O=C(Cn1cnc2ccccc2c1=O)Nc1cccc(S(=O)(=O)N2CCCCC2)c1 | 22.5% (inactive)
10 | Cc1cc(C(=O)OCC(=O)Nc2ccc(F)c(F)c2)c(C)o1 | 2.76% (inactive)
11 | CN(Cc1cnccn1)C(=O)c1cc(COc2cccc(C(F)(F)F)c2)on1 | 4.24% (inactive)
12 | Cc1ccsc1C(=O)OCC(=O)c1cc2ccccc2o1 | 32.2% (inactive)
13 | Cc1nn(CC(=O)Nc2ccc(F)cc2)c(=O)c2ccccc12 | 2.73% (inactive)
14 | Cc1ccc(Oc2cnn(-c3ccccc3)c(=O)c2Br)cc1 | -6.12% (inactive)
15 | Cc1ccccc1C(=O)Nc1ccc(N2CCCCCC2)cc1 | 25.5% (inactive)
16 | Cc1ccccc1NC(=O)CCOc1ccccc1 | -12.9% (inactive)

Row | Compound | growth inhibition
17 | O=C1COc2ccc(S(=O)(=O)Nc3ccc(OC(F)(F)F)cc3)cc2N1 | 41.4% (inactive)
18 | Cc1ccc(NC(=O)C2CC2c2ccccc2)cc1 (configuration not stated) | -14.1% (inactive)
19 | O=C(/C=C/c1ccc2c(c1)OCO2)NCc1ccc(F)cc1 | 4.99% (inactive)
20 | O=C(c1cc(-c2cccc(O)c2)on1)N1CCc2ccccc2C1 | 14.2% (inactive)
21 | O=C(COc1ncnc2ccccc12)NC(=O)NCc1ccccc1 | 17.5% (inactive)
22 | COc1ccc(/C(N)=N/OC(=O)Cc2ccccc2)cc1 | 15.4% (inactive)
23 | Cc1ccc(Cc2nc(-c3cccc(C)c3)no2)cc1 | 30.5% (inactive)
24 | COc1cccc(NC(=O)NCc2ccc(F)cc2)c1 | -8.06% (inactive)
25 | CCOC(=O)c1nn(-c2cccc(C)c2)cc1C(=O)c1ccccc1 | -8.39% (inactive)
26 | CC(=O)c1cccc(OCc2cc(C(=O)NC(C)Cc3cccnc3)no2)c1 (configuration not stated) | 1.63% (inactive)
27 | O=C(COC(=O)C1CCCCC1)Nc1ccc([N+](=O)[O-])cc1 | -6.27% (inactive)
28 | O=C(/C=C/c1ccc2c(c1)OCCO2)c1ccc(O)cc1 | 2.39% (inactive)
29 | O=C(CCC(=O)c1cccs1)Nc1nc2ccccc2s1 | -16.4% (inactive)
30 | S=C(NCc1ccc(Cl)cc1)NC1CCCCC1 | 11.3% (inactive)
31 | Cc1cccc(CSc2ccc(-c3cccs3)nn2)c1 | 18.7% (inactive)
32 | CC(CNc1ccc([N+](=O)[O-])cc1)NC(=O)c1ccccc1Br (configuration not stated) | 16.7% (inactive)
